Experimental data as given in PubChem BioAssay (NCATS).
Results filed as inconclusive are left out. Entries that show only a call come without a potency. Activity calls are given as the source filed them. Unless noted, calls come from the whole dose curve; as a rule, active = well fitted curve in the direction sought with a large enough effect; inconclusive = small, poorly fitted or top-dose-only effect, or another doubt; inactive = no such curve, though single readings can be large; an effect the other way counts as inactive or inconclusive.

Tests used:
[1] = KB-8-5-11 P-gp reporter qHTS against the NCATS DSHEA and TCM libraries (AID 1919977)
In short: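 P-gp-overexpressing KB-8-5-11 cells were screened in colchicine-free medium at 500 cells/well, as a titration series. Cells were exposed for 72 h at 37C. Viability was read by CellTiter-Glo luminescence after 30 min at room temperature.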

[2] = target: Cytochrome P450 3A4 (Homo sapiens) (UniProt P08684); test: qHTS for inhibitors of CYP3A4 against the NCATS DSHEA and TCM libraries (AID 1919971);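 note: inhibition lowers luminescence from luciferin made by CYP3A4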
In short: (§1)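 Each CYP isoform and its pro-luciferin substrate, at isoform-specific final concentrations, were preincubated 15 min at RT with substances. NADPH regeneration solution (1x) started a 30-45 min reaction, and P450-Glo luminescence was read.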

[3] = target: Cytochrome P450 2D6 (Homo sapiens) (UniProt P10635); test: qHTS for inhibitors of CYP2D6 against the NCATS DSHEA and TCM libraries (AID 1919972)
In short: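 CYP2D6 enzyme with pro-luciferin substrate in manufacturer buffer (typically 100 mM KPO4), preincubated 15 min RT with substances (most at 19.5 nM upward); NADPH regeneration system (1x) started 30–45 min RT reaction; P450-Glo luminescence read after 30 min; quinidine as intraplate control.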

[4] = target: Cytochrome P450 2C9 (Homo sapiens) (UniProt P11712); test: qHTS for inhibitors of CYP2C9 against the NCATS DSHEA and TCM libraries (AID 1919973);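 note: luminogenic pro-luciferin CYP2C9 substrate turned into luciferin with NADPH regeneration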
In short: as §1

[5] = target: Cytochrome P450 2C19 (Homo sapiens) (UniProt P33261); test: qHTS for inhibitors of CYP2C19 against the NCATS DSHEA and TCM libraries (AID 1919974);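 note: luminescence from luciferin released by CYP2C19 oxidation of a pro-luciferin substrate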
In short: as §1

[6] = target: Cytochrome P450 1A2 (Homo sapiens) (UniProt P05177); test: qHTS for inhibitors of CYPIA2 against the NCATS DSHEA and TCM libraries (AID 1919976)
In short: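 Reaction started with 1x NADPH regeneration solution and run 30-45 min, room temperature, protected from light, after compounds sat 15 min with CYP1A2 and pro-luciferin substrate. P450-Glo detection gave luminescence; furafylline served as control.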

[7] = qHTS profiling for inhibitors of Plasmodium falciparum proliferation (AID 504749); note: nearly all actives have a fitted effect of over 60% in size; details: P. falciparum in erythrocytes, SYBR Green DNA, 72 h
In short: (§2)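 Quantitative HTS: compounds pinned into medium, infected erythrocytes added (0.3% parasitemia, 2.5% hematocrit), 72 h culture at 37 C under 5% CO2. Saponin/Triton lysis with SYBR Green I, overnight RT, then fluorescence read.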

3D7 = test: as above; details: P. falciparum in erythrocytes, SYBR Green DNA, 72 h; series mostly up to 28.7 µM
In short: as §2

7G8 = test: as above; details: P. falciparum in erythrocytes, SYBR Green DNA, 72 h; series mostly up to 28.7 µM
In short: as §2

AA1029 = test: as above; details: P. falciparum in erythrocytes, SYBR Green DNA, 72 h; series mostly up to 28.7 µM
In short: as §2

AS120 = test: as above; details: P. falciparum in erythrocytes, SYBR Green DNA, 72 h; series mostly up to 28.7 µM
In short: as §2

ATS189 = test: as above; details: P. falciparum in erythrocytes, SYBR Green DNA, 72 h; series mostly up to 28.7 µM
In short: as §2

ATS95 = test: as above; details: P. falciparum in erythrocytes, SYBR Green DNA, 72 h; series mostly up to 28.7 µM
In short: as §2

C2A = test: as above; details: P. falciparum in erythrocytes, SYBR Green DNA, 72 h; series mostly up to 28.7 µM
In short: as §2

[8] = qHTS drug screen for cell cycle checkpoint inhibitors in PARPi-resistant BRCA-mutant ovarian cancer cell lines. (AID 1963452; calls by dose curve; note: potency is the fitted concentration of half-maximal effect); details: PEO1/OlaR viability, CellTiter-Glo luminescence, 96 h; for Z-AUC: stronger effect = lower value
In short: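 PEO1, PEO4 and PEO1/OlaR ovarian cancer cells, 600 per well, exposed 96 h at 37C to a dilution series. Viability read by CellTiter-Glo luminescence, normalized to DMSO and empty wells; activity summarized as Z-AUC.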

[9] = at 28.7 µM (top of the series), parasite line A
[10] = at 28.7 µM (top of the series), parasite line B
[11] = at 12.8 µM (top of the series), parasite line A
[12] = at 12.8 µM (top of the series), parasite line B

Chain of Cytochrome P450 2D6 (Homo sapiens) (P10635 whole entry, looked up): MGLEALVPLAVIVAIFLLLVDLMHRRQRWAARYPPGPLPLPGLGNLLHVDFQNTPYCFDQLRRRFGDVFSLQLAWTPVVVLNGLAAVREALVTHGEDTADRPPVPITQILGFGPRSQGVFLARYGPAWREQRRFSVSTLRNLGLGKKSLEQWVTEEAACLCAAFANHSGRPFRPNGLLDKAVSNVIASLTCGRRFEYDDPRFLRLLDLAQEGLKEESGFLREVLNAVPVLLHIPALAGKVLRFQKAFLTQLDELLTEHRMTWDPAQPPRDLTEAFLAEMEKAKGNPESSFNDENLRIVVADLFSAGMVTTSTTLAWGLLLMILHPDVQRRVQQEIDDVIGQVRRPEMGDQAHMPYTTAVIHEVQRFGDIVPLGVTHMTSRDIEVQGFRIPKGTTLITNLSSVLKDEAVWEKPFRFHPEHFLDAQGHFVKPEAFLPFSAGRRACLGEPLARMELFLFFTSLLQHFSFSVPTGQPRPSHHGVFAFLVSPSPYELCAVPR
Chain of Cytochrome P450 1A2 (Homo sapiens) (P05177 whole entry, looked up): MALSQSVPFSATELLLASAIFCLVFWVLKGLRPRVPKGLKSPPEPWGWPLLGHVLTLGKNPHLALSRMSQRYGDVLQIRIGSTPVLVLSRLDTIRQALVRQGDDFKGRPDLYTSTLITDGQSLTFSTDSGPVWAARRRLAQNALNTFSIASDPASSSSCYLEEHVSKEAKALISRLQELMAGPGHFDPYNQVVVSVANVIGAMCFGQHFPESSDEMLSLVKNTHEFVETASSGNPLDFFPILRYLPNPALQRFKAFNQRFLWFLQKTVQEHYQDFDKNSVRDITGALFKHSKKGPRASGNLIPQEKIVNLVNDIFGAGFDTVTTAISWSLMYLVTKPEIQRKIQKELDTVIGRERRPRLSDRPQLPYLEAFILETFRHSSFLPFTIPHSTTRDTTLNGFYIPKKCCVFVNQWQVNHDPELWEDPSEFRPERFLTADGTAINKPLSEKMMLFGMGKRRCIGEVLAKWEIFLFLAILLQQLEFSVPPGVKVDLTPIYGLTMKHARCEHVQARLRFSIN
Chain of Cytochrome P450 2C19 (Homo sapiens) (P33261 whole entry, looked up): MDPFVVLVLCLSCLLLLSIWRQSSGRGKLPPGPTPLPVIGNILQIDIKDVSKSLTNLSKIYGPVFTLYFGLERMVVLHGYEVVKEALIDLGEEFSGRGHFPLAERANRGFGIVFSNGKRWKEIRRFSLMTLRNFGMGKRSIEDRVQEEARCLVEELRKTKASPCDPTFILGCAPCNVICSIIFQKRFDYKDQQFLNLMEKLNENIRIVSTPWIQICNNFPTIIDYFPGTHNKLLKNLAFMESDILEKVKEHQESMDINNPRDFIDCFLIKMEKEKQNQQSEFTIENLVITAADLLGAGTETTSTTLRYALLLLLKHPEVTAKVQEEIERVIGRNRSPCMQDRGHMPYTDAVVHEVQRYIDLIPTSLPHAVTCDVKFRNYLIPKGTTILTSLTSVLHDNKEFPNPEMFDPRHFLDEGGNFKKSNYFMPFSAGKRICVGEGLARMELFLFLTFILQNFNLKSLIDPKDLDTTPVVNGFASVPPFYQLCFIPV
Chain of Cytochrome P450 2C9 (Homo sapiens) (P11712 whole entry, looked up): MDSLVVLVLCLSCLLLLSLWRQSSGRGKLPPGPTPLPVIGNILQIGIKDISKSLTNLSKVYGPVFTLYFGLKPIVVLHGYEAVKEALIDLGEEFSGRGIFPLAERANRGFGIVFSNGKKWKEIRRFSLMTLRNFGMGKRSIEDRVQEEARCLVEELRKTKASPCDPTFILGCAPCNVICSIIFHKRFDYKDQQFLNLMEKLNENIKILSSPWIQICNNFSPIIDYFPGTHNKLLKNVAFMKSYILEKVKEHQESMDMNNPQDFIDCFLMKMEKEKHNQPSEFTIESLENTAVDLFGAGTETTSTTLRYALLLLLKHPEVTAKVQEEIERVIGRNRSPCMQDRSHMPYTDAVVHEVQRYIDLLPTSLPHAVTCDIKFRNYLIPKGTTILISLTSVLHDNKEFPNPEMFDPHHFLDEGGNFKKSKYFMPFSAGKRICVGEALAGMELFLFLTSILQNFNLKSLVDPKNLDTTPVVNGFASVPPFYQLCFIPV
Chain of Cytochrome P450 3A4 (Homo sapiens) (P08684 whole entry, looked up, canonical isoform): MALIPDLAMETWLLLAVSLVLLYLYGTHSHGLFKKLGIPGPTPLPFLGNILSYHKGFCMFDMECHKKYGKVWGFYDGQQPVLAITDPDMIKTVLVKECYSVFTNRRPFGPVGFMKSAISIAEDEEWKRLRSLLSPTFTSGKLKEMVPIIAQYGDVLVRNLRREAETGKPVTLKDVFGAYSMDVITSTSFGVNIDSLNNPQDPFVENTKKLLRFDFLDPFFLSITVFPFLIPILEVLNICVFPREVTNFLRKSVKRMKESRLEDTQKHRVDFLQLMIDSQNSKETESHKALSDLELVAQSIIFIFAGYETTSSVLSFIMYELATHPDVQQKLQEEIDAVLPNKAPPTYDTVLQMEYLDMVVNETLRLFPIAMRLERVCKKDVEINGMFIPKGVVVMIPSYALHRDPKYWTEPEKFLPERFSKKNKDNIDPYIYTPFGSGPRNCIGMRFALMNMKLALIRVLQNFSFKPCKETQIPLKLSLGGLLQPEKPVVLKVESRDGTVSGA

SMILES: CC12CCC(CC1)C(C)(C)O2
- outcome [1]: inactive

SMILES: Nc1ccc(C(=O)O)cc1
- outcome [1]: inactive

SMILES: CCCCCCCCCCCCCCCCCC(=O)O
- outcome [2]: inactive
- outcome [3]: inactive
- outcome [4]: inactive
- outcome [5]: inactive
- outcome [6]: inactive
- outcome [1]: inactive

SMILES: Cc1ncsc1CCCl
- activity, negative = inhibition [7, 9]: 12% (inactive)
- activity, negative = inhibition [7, 10]: 0.0082% (inactive)
- Potency (3D7): inactive
- Potency (7G8): inactive
- Potency (AA1029): inactive
- Potency (AS120): inactive
- Potency (ATS189): inactive
- Potency (ATS95): inactive
- Potency (C2A): inactive

SMILES: CNC(C)(C)Cc1ccccc1
- activity, negative = inhibition [7, 11]: 5.96% (inactive)
- activity, negative = inhibition [7, 12]: 5.61% (inactive)
- Potency (3D7): inactive
- Potency (7G8): inactive
- Potency (AA1029): inactive
- Potency (AS120): inactive
- Potency (ATS189): inactive
- Potency (ATS95): inactive
- Potency (C2A): inactive

SMILES: CC(C)=CC1C(C(=O)OCN2C(=O)C3=C(CCCC3)C2=O)C1(C)C (stereo unspecified)
- activity, negative = inhibition [7, 9]: 4.58% (inactive)
- activity, negative = inhibition [7, 10]: 1.1% (inactive)
- Potency (3D7): inactive
- Potency (7G8): inactive
- Potency (AA1029): inactive
- Potency (AS120): inactive
- Potency (ATS189): inactive
- Potency (ATS95): inactive
- Potency (C2A): inactive

SMILES: O=c1[nH]oc2c1CCNC2
- activity, negative = inhibition [7, 9]: 3.02% (inactive)
- activity, negative = inhibition [7, 10]: 15.3% (inactive)
- Potency (3D7): inactive
- Potency (7G8): inactive
- Potency (AA1029): inactive
- Potency (AS120): inactive
- Potency (ATS189): inactive
- Potency (ATS95): inactive
- Potency (C2A): inactive

SMILES: CCC1(c2ccccc2)C(=O)N(COC)C(=O)N(COC)C1=O
- activity, negative = inhibition [7, 9]: 4.41% (inactive)
- activity, negative = inhibition [7, 10]: 7.29% (inactive)
- Potency (3D7): inactive
- Potency (7G8): inactive
- Potency (AA1029): inactive
- Potency (AS120): inactive
- Potency (ATS189): inactive
- Potency (ATS95): inactive
- Potency (C2A): inactive

SMILES: COP(=S)(OC)Oc1ccc(S(=O)(=O)N(C)C)cc1
- activity, negative = inhibition [7, 9]: 14.2% (inactive)
- activity, negative = inhibition [7, 10]: 1.31% (inactive)
- Potency (3D7): inactive
- Potency (7G8): inactive
- Potency (AA1029): inactive
- Potency (AS120): inactive
- Potency (ATS189): inactive
- Potency (ATS95): inactive
- Potency (C2A): inactive

SMILES: COc1cccc2c1C(=O)c1c(O)c3c(c(O)c1C2=O)C[C@@](O)(C(=O)CO)CC3OC1CC(N2CCOC(OC)C2)C(O)C(C)O1 (stereo partly specified)
- Potency [8]: 7.8 nM (active)
- Z-AUC ([8]; measured here: PEO1 parental Z-AUC): -3.26
- Z-AUC ([8]; measured here: PEO4 Z-AUC): -2.98

SMILES: Oc1ccc(Cl)cc1
- activity, negative = inhibition [7, 9]: 0.659% (inactive)
- activity, negative = inhibition [7, 10]: -12.9% (inactive)
- Potency (3D7): inactive
- Potency (7G8): inactive
- Potency (AA1029): inactive
- Potency (AS120): inactive
- Potency (ATS189): inactive
- Potency (ATS95): inactive
- Potency (C2A): inactive

SMILES: Nc1ccccc1C(=O)O
- activity, negative = inhibition [7, 9]: 15.6% (inactive)
- activity, negative = inhibition [7, 10]: 4.96% (inactive)
- Potency (3D7): inactive
- Potency (7G8): inactive
- Potency (AA1029): inactive
- Potency (AS120): inactive
- Potency (ATS189): inactive
- Potency (ATS95): inactive
- Potency (C2A): inactive

SMILES: O=C1OC(c2ccc(O)c(S(=O)(=O)O)c2)(c2ccc(O)c(S(=O)(=O)O)c2)c2c(Br)c(Br)c(Br)c(Br)c21
- activity, negative = inhibition [7, 9]: 4.12% (inactive)
- activity, negative = inhibition [7, 10]: 7.49% (inactive)
- Potency (3D7): inactive
- Potency (7G8): inactive
- Potency (AA1029): inactive
- Potency (AS120): inactive
- Potency (ATS189): inactive
- Potency (ATS95): inactive
- Potency (C2A): inactive

SMILES: O=c1oc2ccccc2c(O)c1Cc1c(O)c2ccccc2oc1=O
- activity, negative = inhibition [7, 11]: 7.78% (inactive)
- activity, negative = inhibition [7, 12]: 2.51% (inactive)
- Potency (3D7): inactive
- Potency (7G8): inactive
- Potency (AA1029): inactive
- Potency (AS120): inactive
- Potency (ATS189): inactive
- Potency (ATS95): inactive
- Potency (C2A): inactive

SMILES: CCOC(=O)CC(SP(=S)(OC)OC)C(=O)OCC (stereo unspecified)
- activity, negative = inhibition [7, 9]: 10.2% (inactive)
- activity, negative = inhibition [7, 10]: -3.96% (inactive)
- Potency (3D7): inactive
- Potency (7G8): inactive
- Potency (AA1029): inactive
- Potency (AS120): inactive
- Potency (ATS189): inactive
- Potency (ATS95): inactive
- Potency (C2A): inactive

SMILES: CCC1(CC)C(=O)C=CNC1=O
- activity, negative = inhibition [7, 9]: 10.7% (inactive)
- activity, negative = inhibition [7, 10]: 6.45% (inactive)
- Potency (3D7): inactive
- Potency (7G8): inactive
- Potency (AA1029): inactive
- Potency (AS120): inactive
- Potency (ATS189): inactive
- Potency (ATS95): inactive
- Potency (C2A): inactive

SMILES: CCCCC/C=C\C/C=C\C/C=C\C/C=C\CCCC(=O)NCC(=O)O
- activity, negative = inhibition ([7]; at 2.67 µM (top of the series), parasite line A): -21.1% (inactive)
- activity, negative = inhibition ([7]; at 2.67 µM (top of the series), parasite line B): 4.55% (inactive)
- activity, negative = inhibition (3D7): -0.415% [at 2.67 µM] (inactive)
- activity, negative = inhibition (7G8): -4.42% [at 2.67 µM] (inactive)
- activity, negative = inhibition (AA1029): -5.7% [at 2.67 µM] (inactive)
- activity, negative = inhibition (AS120): -10.8% [at 2.67 µM] (inactive)
- activity, negative = inhibition (ATS189): -4.38% [at 2.67 µM] (inactive)
- activity, negative = inhibition (ATS95): -8.06% [at 2.67 µM] (inactive)
- activity, negative = inhibition (C2A): -0.778% [at 2.67 µM] (inactive)

SMILES: NCCc1ccc(O)cc1
- activity, negative = inhibition [7, 9]: 8.86% (inactive)
- activity, negative = inhibition [7, 10]: 7.85% (inactive)
- Potency (3D7): inactive
- Potency (7G8): inactive
- Potency (AA1029): inactive
- Potency (AS120): inactive
- Potency (ATS189): inactive
- Potency (ATS95): inactive
- Potency (C2A): inactive

SMILES: CN1CCC(O)(c2ccc(F)cc2)C(C(=O)c2ccc(F)cc2)C1 (stereo unspecified)
- activity, negative = inhibition [7, 9]: -7.61% (inactive)
- activity, negative = inhibition [7, 10]: -4.09% (inactive)
- Potency (3D7): inactive
- Potency (7G8): inactive
- Potency (AA1029): inactive
- Potency (AS120): inactive
- Potency (ATS189): inactive
- Potency (ATS95): inactive
- Potency (C2A): inactive
